In PubChem BioAssay (NCI):
This is part of a sample that, as a whole, favours compounds with a hit. Of some 83,000 tested, about 20% had one in any assay.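 Plates (96-well) were seeded with cells, treated with compound at one concentration, and incubated for 48 hours before percent growth was determined.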 Values without a mark were called inactive. Activity calls are given as the source filed them. How the source made its calls: active means growth percent below 10; inactive means the rest.

Tested on: NCI/ADR-RES ovarian
Assay: NCI-60 one-dose screen, 48 h (100 = growth as untreated, 0 = no growth, -100 = all killed)
Settings: 10 µM

Q: With c1ccc([C@H]2CN3CCSC3=N2)cc1 as the molecule, how does the growth read?
A: Its growth is 103%.

Q: How did the growth turn out when NC(=O)SCC(=O)Nc1ccc(S(N)(=O)=O)cc1 was run?
A: Its growth is 105%.

Q: With Cc1nc2ccc(CN(C)c3ccc(C(=O)N[C@@H](CCC(=O)O)C(=O)O)s3)cc2c(=O)[nH]1 as the molecule, how does the growth read?
A: The growth was 43.8%.

Q: For COc1ccc(OC)c(/C=C/c2nc(SCc3ccccc3)n(-c3ccc(Cl)cc3)n2)c1, which growth is on record?
A: The growth was 19.1%.

Q: Which growth does the source give for COc1cc(Cc2cc(-c3ccc(Cl)cc3)n[nH]c2=O)ccc1O here?
A: Its growth is 126%.

Q: For CN(C)C(=S)N/N=C\C=N/NC(=S)N(C)C, which growth is on record?
A: The growth was 51.3%.

Q: For COc1ccc(N=C2C(=Nc3ccc(OC)cc3)N(c3ccc(N(C)C)cc3)C(=S)N2c2ccc(OC)cc2)cc1, which growth is on record?
A: Its growth is 95.8%.

Q: For COC(=O)[C@@H]1[C@H](O)[C@H](C)[C@H](O)[C@@](C)(O)/C=C\C=C(C)C(=O)Nc2c(C)c(OC(C)=O)c3c(c2O)C(=O)C(C)=C2OCOC(=C23)C(C)=C[C@@](C)(O)[C@H](O)[C@@H](C)[C@H]1OC(C)=O, which growth is on record?
A: The growth was 114%.

Q: For COc1cccc(C2C3=C(COC3=O)N(CCO)c3cc(OC)ccc32)c1 (stereo not drawn), which growth is on record?
A: The growth was -12.5% (active).

Q: For CCc1ccc2c(c1)N(CCO)C1=C(C(=O)OC1)C2c1ccccc1 (stereo not drawn), which growth is on record?
A: The growth was 78.7%.

Q: For CO/N=C(/C(=O)NC1C(=O)N2C(C(=O)O)=C(COC(N)=O)CSC12)c1ccco1 (stereo not drawn), which growth is on record?
A: The growth was 110%.

Q: COc1ccc(N2C(=O)C3c4[nH]c5ccc(OCc6ccccc6)cc5c4C4CCC(C(C)C)CC4C3C2=O)cc1 (stereo not drawn) was tested. Which growth did it give?
A: Its growth is 109%.

Q: For CCN(CC)CCNC(=O)c1ccc(NC(C)=O)cc1, which growth is on record?
A: Its growth is 96.9%.
